Measured values taken from the supplement of paper PMC9262897, “Low-cost anti-mycobacterial drug discovery using engineered E. coli” (Nature Communications, 2022).
Counter-ions that a name gives are not always drawn. ± gives the standard deviation of the averaged measurements.

Tests used:
Experiment in all cases: growth (OD600 after 10 h); higher = more growth (less inhibition)
[1] = system: E. coli TESEC Alr+ wild-type control; conditions: compound 0.1 mM; raw OD600 reference: median of DMSO wells 0.241, cell-free background 0.041
Procedure: (§1)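 TESEC Mtb Alr E. coli, or the Alr+ wild-type control, in 384-well plates with Prestwick library compounds at 0.1 mM and 1% DMSO, across arabinose induction levels of 1E3 to 1E7 nM. Growth is read as OD600 after 10 h at 37 °C in triplicate biological replicates.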

[2] = system: E. coli TESEC Mtb Alr; conditions: compound 0.1 mM
Procedure: as §1

[3] = system: E. coli TESEC Mtb Asd; conditions: compound 0.1 mM
Procedure: (§2)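 TESEC E. coli strains in which the native enzyme is deleted and replaced by arabinose-inducible Mtb Asd, DapB, CysH or TrpD, each grown in its selective medium. Strains were screened against the Prestwick library at 0.1 mM and 1% DMSO in 384-well format at low and high arabinose induction. Growth is read as OD600 after 10 h in triplicate.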

[4] = system: E. coli TESEC Mtb Alr; conditions: compound 0.1 mM; remark: listed apart in the source
Procedure: (§3)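 TESEC Mtb Alr E. coli (ΔaraC ΔtolC ΔentC Δalr ΔdadX, arabinose-inducible Mtb Alr) or the Alr+ wild-type control strain, grown in defined M9-fructose medium without D-alanine in 96-well plates with Prestwick library compounds at 0.1 mM and 1% DMSO. Low Alr induction is 0.1 µM arabinose and high induction is 10 mM arabinose.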

[5] = system: E. coli TESEC Alr+ wild-type control; conditions: compound 0.1 mM; raw OD600 reference: median of DMSO wells 0.49, cell-free background 0.052
Procedure: as §3

[6] = system: E. coli TESEC Mtb DapB; conditions: compound 0.1 mM
Procedure: as §2

[7] = arabinose 1000 nM, raw OD600 reference: median of DMSO wells 0.294, cell-free background 0.041
[8] = arabinose 10000 nM, raw OD600 reference: median of DMSO wells 0.264, cell-free background 0.041
[9] = arabinose 100000 nM, raw OD600 reference: median of DMSO wells 0.201, cell-free background 0.041
[10] = arabinose 1000000 nM, raw OD600 reference: median of DMSO wells 0.193, cell-free background 0.041
[11] = arabinose 10000000 nM, raw OD600 reference: median of DMSO wells 0.146, cell-free background 0.041
[12] = arabinose induction (level): High, raw OD600 reference: median of DMSO wells 0.331, cell-free background 0.041
[13] = arabinose induction (level): Low, raw OD600 reference: median of DMSO wells 0.417, cell-free background 0.041
[14] = arabinose 100 nM, raw OD600 reference: median of DMSO wells 0.413, cell-free background 0.052
[15] = arabinose 10000000 nM, raw OD600 reference: median of DMSO wells […], cell-free background 0.052
[16] = arabinose induction (level): High, raw OD600 reference: median of DMSO wells […], cell-free background 0.041
[17] = arabinose induction (level): Low, raw OD600 reference: median of DMSO wells 0.227, cell-free background 0.041

Row | SMILES | growth [1] | growth [2, 7] | growth [2, 8] | growth [2, 9] | growth [2, 10] | growth [2, 11] | growth [3, 12] | growth [3, 13] | growth [4, 14] | growth [4, 15] | growth [5] | growth [6, 16] | growth [6, 17]
1 | NCc1ccc(S(N)(=O)=O)cc1 [Mafenide hydrochloride] | 0.248 ± 0.0039 | 0.295 ± 0.021 | 0.259 ± 0.0097 | 0.187 ± 0.015 | 0.177 ± 0.0036 | 0.14 ± 0.0058 | 0.358 ± 0.018 | 0.41 ± 0.044 | 0.418 ± 0.0068 | 0.373 ± 0.018 | – | – | –
2 | O=C(O)c1cccnc1Nc1cccc(C(F)(F)F)c1 [Niflumic acid] | 0.113 ± 0.0057 | 0.0693 ± 0.0078 | 0.0488 ± 0.00046 | 0.145 ± 0.002 | 0.06687 ± 0.00065 | 0.099 ± 0.0016 | 0.15 ± 0.022 | 0.16 ± 0.018 | 0.244 ± 0.066 | 0.0999 ± 0.0073 | – | – | –
3 | CC(C)(Oc1ccc(CCNC(=O)c2ccc(Cl)cc2)cc1)C(=O)O [Bezafibrate] | 0.249 ± 0.0031 | 0.296 ± 0.0036 | 0.237 ± 0.0024 | 0.208 ± 0.028 | 0.163 ± 0.0041 | 0.138 ± 0.0072 | 0.237 ± 0.074 | 0.298 ± 0.021 | 0.43 ± 0.0059 | 0.322 ± 0.019 | 0.483 ± 0.015 | – | –
4 | CC(C)(C)NC[C@H](O)COc1nsnc1N1CCOCC1 [Timolol maleate salt] | 0.2306 ± 0.00072 | 0.306 ± 0.0088 | 0.252 ± 0.0061 | 0.198 ± 0.0053 | 0.172 ± 0.0044 | 0.151 ± 0.006 | 0.451 ± 0.021 | 0.432 ± 0.019 | 0.401 ± 0.015 | 0.32 ± 0.021 | – | – | –
5 | COc1ccc(C2CNC(=O)C2)cc1OC1CCCC1 (configuration not stated) [Rolipram] | 0.209 ± 0.0078 | 0.275 ± 0.012 | 0.29 ± 0.0047 | 0.177 ± 0.0086 | 0.198 ± 0.012 | 0.14 ± 0.0022 | 0.373 ± 0.044 | 0.425 ± 0.047 | 0.4 ± 0.013 | 0.311 ± 0.019 | – | – | –
6 | CN(C)CCOc1ccc(/C(=C(/CCCl)c2ccccc2)c2ccccc2)cc1 [Toremifene] | 0.0414 ± 0.0014 | 0.04087 ± 0.0004 | 0.04003 ± 0.00032 | 0.0409 ± 0.00036 | 0.04023 ± 0.00025 | 0.04073 ± 0.00021 | 0.0528 ± 0.00055 | 0.057 ± 0.0021 | 0.0666 ± 0.015 | 0.0577 ± 0.0032 | – | – | –
7 | COC(=O)[C@H]1[C@H]2C[C@@H]3c4[nH]c5cc(OC)ccc5c4CCN3C[C@H]2C[C@@H](OC(=O)c2cc(OC)c(OC)c(OC)c2)[C@@H]1OC [Reserpine] | 0.201 ± 0.0092 | 0.234 ± 0.027 | 0.223 ± 0.02 | 0.214 ± 0.012 | 0.193 ± 0.012 | 0.214 ± 0.0036 | 0.333 ± 0.032 | 0.191 ± 0.0062 | 0.408 ± 0.013 | 0.112 ± 0.076 | – | – | –
8 | C[C@H](N)[C@H](O)c1cccc(O)c1 [Metaraminol bitartrate] | 0.245 ± 0.015 | 0.278 ± 0.0096 | 0.267 ± 0.0062 | 0.186 ± 0.013 | 0.185 ± 0.0027 | 0.153 ± 0.018 | 0.333 ± 0.062 | 0.415 ± 0.029 | 0.426 ± 0.0087 | 0.356 ± 0.0097 | – | – | –
9 | CO/N=C(\C(=O)N[C@@H]1C(=O)N2C(C(=O)OC(C)OC(C)=O)=C(COC(N)=O)CS[C@H]12)c1ccco1 (some centres not stated) [Cefuroxime axetil] | 0.148 ± 0.0057 | 0.115 ± 0.007 | 0.0663 ± 0.0028 | 0.124 ± 0.0033 | 0.166 ± 0.0066 | 0.158 ± 0.006 | 0.246 ± 0.023 | 0.316 ± 0.011 | 0.059 ± 0.0076 | 0.257 ± 0.011 | – | – | –
10 | CCOC(=O)[N-]c1c[n+](N2CCOCC2)no1 [Molsidomine] | 0.245 ± 0.0064 | 0.307 ± 0.0077 | 0.27 ± 0.0035 | 0.244 ± 0.048 | 0.182 ± 0.0019 | 0.166 ± 0.0027 | 0.305 ± 0.1 | 0.338 ± 0.084 | 0.408 ± 0.014 | 0.313 ± 0.022 | – | – | –
11 | Cc1ccc(Cl)c(Nc2ccccc2C(=O)O)c1Cl [Meclofenamic acid sodium salt monohydrate] | 0.0491 ± 0.00067 | 0.0555 ± 0.0013 | 0.0424 ± 0.00044 | 0.0566 ± 0.00087 | 0.04353 ± 0.00038 | 0.0628 ± 0.001 | 0.0702 ± 0.014 | 0.0796 ± 0.0032 | 0.0708 ± 0.027 | 0.0591 ± 0.0032 | – | – | –
12 | O=C(NCCNCC(O)COc1ccc(O)cc1)N1CCOCC1 (configuration not stated) [Xamoterol hemifumarate] | 0.241 ± 0.013 | 0.303 ± 0.014 | 0.272 ± 0.0074 | 0.195 ± 0.022 | 0.19 ± 0.0053 | 0.138 ± 0.0031 | 0.447 ± 0.069 | 0.463 ± 0.043 | 0.405 ± 0.016 | 0.326 ± 0.0053 | – | – | –
13 | CNCCC(Oc1ccccc1OC)c1ccccc1 (configuration not stated) [Nisoxetine hydrochloride] | 0.206 ± 0.015 | – | – | – | – | – | 0.247 ± 0.049 | 0.405 ± 0.026 | 0.4 ± 0.011 | 0.346 ± 0.018 | 0.566 ± 0.12 | 0.149 ± 0.031 | 0.2 ± 0.018
14 | CCCSc1ccc2[nH]c(NC(=O)OC)nc2c1 [Albendazole] | 0.246 ± 0.025 | – | – | – | – | – | 0.41 ± 0.017 | 0.409 ± 0.033 | 0.428 ± 0.01 | 0.419 ± 0.054 | 0.48 ± 0.013 | 0.205 ± 0.0098 | 0.25 ± 0.025
15 | CCN(CC)CCNc1ccc(CO)c2sc3ccccc3c(=O)c12 [Hycanthone] | 0.0743 ± 0.0024 | 0.0851 ± 0.0084 | 0.0559 ± 0.00057 | 0.1 ± 0.0034 | 0.0552 ± 0.00075 | 0.0769 ± 0.0069 | 0.0901 ± 0.025 | 0.075 ± 0.0065 | 0.365 ± 0.042 | 0.232 ± 0.033 | – | – | –
16 | CC(=O)O[C@]1(C(C)=O)CC[C@H]2[C@@H]3C=C(Cl)C4=CC(=O)[C@@H]5C[C@@H]5[C@]4(C)[C@H]3CC[C@@]21C [Cyproterone acetate] | 0.1672 ± 0.001 | – | – | – | – | – | 0.111 ± 0.041 | 0.109 ± 0.0055 | 0.385 ± 0.035 | 0.0934 ± 0.024 | 0.355 ± 0.17 | 0.135 ± 0.01 | 0.131 ± 0.011
17 | O=C(O)c1ccccc1OP(=O)(O)O [Fosfosal] | 0.242 ± 0.0067 | 0.292 ± 0.017 | 0.266 ± 0.0057 | 0.192 ± 0.026 | 0.198 ± 0.0055 | 0.137 ± 0.0018 | 0.349 ± 0.051 | 0.424 ± 0.097 | 0.405 ± 0.01 | 0.366 ± 0.0071 | – | – | –
18 | O=c1[nH]cc(F)c(=O)[nH]1 [5-fluorouracil] | 0.122 ± 0.0069 | – | – | – | – | – | 0.193 ± 0.013 | 0.238 ± 0.015 | 0.359 ± 0.041 | 0.134 ± 0.013 | 0.556 ± 0.066 | 0.151 ± 0.011 | 0.142 ± 0.013
19 | CC(C)C(=O)Nc1ccc([N+](=O)[O-])c(C(F)(F)F)c1 [Flutamide] | 0.191 ± 0.0072 | – | – | – | – | – | 0.156 ± 0.024 | 0.165 ± 0.01 | 0.383 ± 0.036 | 0.16 ± 0.036 | 0.506 ± 0.0074 | 0.177 ± 0.013 | 0.218 ± 0.039
20 | CCCOc1ccccc1-c1nc2[nH]nnc2c(=O)[nH]1 [Zaprinast] | 0.205 ± 0.0049 | – | – | – | – | – | 0.268 ± 0.029 | 0.313 ± 0.046 | 0.396 ± 0.0084 | 0.289 ± 0.0088 | 0.507 ± 0.057 | 0.191 ± 0.0075 | 0.199 ± 0.024
21 | CNC(C)CCC=C(C)C (configuration not stated) [Isometheptene mucate] | 0.259 ± 0.012 | – | – | – | – | – | 0.228 ± 0.035 | 0.397 ± 0.096 | 0.405 ± 0.017 | 0.314 ± 0.02 | 0.51 ± 0.055 | 0.22 ± 0.0027 | 0.246 ± 0.018
